{"source": "PubChem BioAssay AID977607", "about": "(Broad Institute, 2014)", "note": "About 460 (31%) of roughly 1,500 compounds were called active. About 1% were inconclusive and are not listed. A selection follows. Entries with a potency or affinity are not part of this list. A number with no mark means an inactive call.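 How the source made its calls: active means curve reaches 40% activation over neutral controls at an AC40 no higher than the top valid tested concentration; inconclusive means no clear call, values can overlap the other calls; inactive means signal moving opposite to the expected increase, and the rest.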", "data": [{"assay": "GLuc-reported insulin release enhancers, glucose-stimulated beta cells – cell-based, INS-1E, Gaussia luciferase, luminescence, cherry-pick, set 2, dose response (AID 977607);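 further: 0% = median of the plate neutral control wells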", "settings": "INS-1E GLuc insulin secretion reporter, 2-3 h, hits give high values; at 35 µM, 100% = signal doubled over neutral wells unless noted", "values": [{"smiles": "Cc1ccccc1S(=O)(=O)N1CC(=O)N2[C@@H](CO)[C@H](c3ccc(C#CCC4CCCC4)cc3)[C@@H]2C1", "max activation": "276% [at 35 µM]"}, {"smiles": "CCC(=O)Nc1cc(C(C)(C)C)ccc1C(C)=O", "max activation": "-23.6% [at 0.135 µM, 100% = signal doubled over neutral wells]"}, {"smiles": "O=C(c1cccs1)N(Cc1ccccn1)Cc1ccco1", "max activation": "-16.4% [at 0.015 µM, 100% = signal doubled over neutral wells]"}, {"smiles": "CN1CCN(c2ccc(CNC(=O)C3(C)Cc4c(-c5ccccc5)ccnc4O3)cc2)CC1", "note": "(stereo not given)", "max activation": "-21.2% [at 0.005 µM, 100% = signal doubled over neutral wells]"}, {"smiles": "CNC(=O)c1[nH]nc2c1CCc1cc(OC)ccc1-2", "max activation": "-16.9% [at 0.005 µM, 100% = signal doubled over neutral wells]"}, {"smiles": "COc1ccc2c(c1)CCc1cc(C(=O)O)sc1-2", "max activation": "-25.3% [at 0.135 µM, 100% = signal doubled over neutral wells]"}, {"smiles": "Cc1cc(C)nc(NC(N)=NCCc2c[nH]c3ccccc23)n1", "max activation": "-23.4% [at 0.046 µM, 100% = signal doubled over neutral wells]"}, {"smiles": "COc1cc(C(F)(F)F)c(C(=O)NCc2cccc(Cl)c2)cn1", "max activation": "-11.8%"}, {"smiles": "CCN(CC)CCCN=C1N[C@@H](c2ccccc2)C(C(=O)OC)=C(C)N1CC", "max activation": "-23.5% [at 3.8 µM, 100% = signal doubled over neutral wells]"}, {"smiles": "COC(=O)C1=C(C)N(Cc2ccc(C(F)(F)F)cc2)C(=NCC2CC2)NC1c1ccccc1", "note": "(stereo not given)", "max activation": "-21% [at 3.8 µM, 100% = signal doubled over neutral wells]"}, {"smiles": "CCCCN(Cc1nc2ccccc2c(=O)[nH]1)C(=O)c1nn(C)c(=O)c2ccccc12", "max activation": "-30.4% [at 0.0016 µM, 100% = signal doubled over neutral wells]"}, {"smiles": "Clc1cc(NC2CCCCC2)ncn1", "max activation": "-22.5% [at 11 µM, 100% = signal doubled over neutral wells]"}, {"smiles": "CC(C)c1cc(C(C)C)n2nc(N)nc2n1", "max activation": "24.3%"}, {"smiles": "COCCOC(=O)C1=C(C)NC(=O)N(C(C)=O)C1c1ccc(Cl)cc1", "note": "(stereo not given)", "max activation": "-26.3% [at 3.8 µM, 100% = signal doubled over neutral wells]"}, {"smiles": "NC1=NC(=O)C(Cc2ccc(F)cc2)S1", "note": "(stereo not given)", "max activation": "-13% [at 0.015 µM, 100% = signal doubled over neutral wells]"}]}]}
